Measured values: the supplement of paper PMC3334620
Whole data set: some 33,000 sequences, median “E-score (-0.5 to 0.5)” near -0.053, cut for the highest 2% near 0.37. This excerpt belongs to a sample that is enriched for the highest values.

Target: Hap1 (UniProt P0CE41)
Assay: PBM E-score (8-mer binding enrichment) (E-score (-0.5 to 0.5)); higher = stronger / more preferred TF binding
Conditions: protein concentration: 200 nM; construct: GST-DNA-binding domain
Procedure: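 Universal 'all 10-mer' protein binding microarrays (Agilent AMADID 015681) probed with GST-tagged S. cerevisiae TFs (full-length or DBD) made by in vitro transcription/translation (PURExpress), about 100-200 nM. Bound TF was detected with fluorescent anti-GST. Each ungapped 8-mer (which stands for itself and its reverse complement) is scored by the PBM enrichment score (E-score), a modified Wilcoxon-Mann-Whitney statistic from -0.5 to +0.5, computed with the Universal PBM Analysis Suite. Scale: above 0.35 generally sequence-specific binding.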

Sequence of UniProt P0CE41 (P0CE41 whole entry): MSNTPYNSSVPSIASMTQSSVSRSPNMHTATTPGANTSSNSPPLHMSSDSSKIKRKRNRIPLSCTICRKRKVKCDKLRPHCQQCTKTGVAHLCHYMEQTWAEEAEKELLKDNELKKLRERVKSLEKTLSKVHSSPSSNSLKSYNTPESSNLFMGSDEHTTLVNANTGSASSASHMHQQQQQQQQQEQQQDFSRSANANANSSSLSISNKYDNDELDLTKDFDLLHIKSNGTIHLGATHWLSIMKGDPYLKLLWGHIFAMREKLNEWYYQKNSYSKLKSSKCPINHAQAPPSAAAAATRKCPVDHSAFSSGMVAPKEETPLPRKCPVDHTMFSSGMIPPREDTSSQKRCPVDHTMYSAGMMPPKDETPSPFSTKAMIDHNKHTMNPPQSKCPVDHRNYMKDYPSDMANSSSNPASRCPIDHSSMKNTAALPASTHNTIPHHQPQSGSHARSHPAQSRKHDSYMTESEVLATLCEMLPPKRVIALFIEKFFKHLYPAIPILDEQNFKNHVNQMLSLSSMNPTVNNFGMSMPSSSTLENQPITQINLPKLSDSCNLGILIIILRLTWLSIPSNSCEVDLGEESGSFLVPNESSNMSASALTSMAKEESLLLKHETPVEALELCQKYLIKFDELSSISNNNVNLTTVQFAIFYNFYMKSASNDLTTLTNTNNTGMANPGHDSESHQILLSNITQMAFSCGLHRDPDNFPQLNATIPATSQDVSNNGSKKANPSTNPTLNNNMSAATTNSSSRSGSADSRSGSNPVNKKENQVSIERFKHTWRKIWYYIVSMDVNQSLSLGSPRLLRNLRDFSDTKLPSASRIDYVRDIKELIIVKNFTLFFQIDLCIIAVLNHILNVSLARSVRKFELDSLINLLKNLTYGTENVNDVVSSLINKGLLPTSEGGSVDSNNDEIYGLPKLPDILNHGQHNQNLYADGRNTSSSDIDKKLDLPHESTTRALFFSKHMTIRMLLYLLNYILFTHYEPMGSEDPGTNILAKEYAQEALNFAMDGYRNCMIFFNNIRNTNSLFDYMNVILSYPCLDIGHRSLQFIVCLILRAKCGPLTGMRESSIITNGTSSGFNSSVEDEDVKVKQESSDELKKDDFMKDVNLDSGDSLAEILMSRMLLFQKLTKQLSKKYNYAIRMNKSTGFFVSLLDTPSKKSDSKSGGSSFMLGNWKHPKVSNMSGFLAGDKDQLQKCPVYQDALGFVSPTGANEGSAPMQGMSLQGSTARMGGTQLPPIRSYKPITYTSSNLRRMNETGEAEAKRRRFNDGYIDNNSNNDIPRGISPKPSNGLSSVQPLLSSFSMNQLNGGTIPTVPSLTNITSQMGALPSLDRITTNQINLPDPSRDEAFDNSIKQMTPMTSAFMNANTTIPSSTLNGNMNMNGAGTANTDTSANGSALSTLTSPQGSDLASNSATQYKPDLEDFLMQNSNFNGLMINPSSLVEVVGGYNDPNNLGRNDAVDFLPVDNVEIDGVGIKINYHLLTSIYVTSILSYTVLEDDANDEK

Sequence | PBM E-score
ATACCCTA | -0.203
TAGCCGAA | 0.314
CCCCGTGC | 0.269
CTCACCGA | 0.157
CAGTTTCA | -0.241
CCCGGCCA | 0.291
ATTCTCCG | 0.394
AAGCCGGA | 0.413
CGGAGGTA | 0.443
CCGGAAGC | 0.336
CAGACCAG | 0.0149
ATTTTGGA | 0.147
GGTGATAC | 0.14
TATCCGCA | 0.253
ACTGTACG | -0.167
CGGAAGCC | 0.199
ATCCGAGA | 0.346
GAAAGGGA | -0.0702
ATCGTCCA | -0.0714
AGCGCATG | -0.2
TCCGATCA | 0.221
ATCTCCCC | 0.0474
AACGCCGG | 0.397
GCACCGGA | 0.353
AACTCAGG | -0.116

Sequence | PBM E-score
ATGCCAGG | -0.127
CATGCCGA | 0.17
CCTTCGGA | 0.364
AATCCGAT | 0.401
AACCGAGC | 0.371
GAAACCTC | -0.00121
CATCGCCC | 0.128
ACTCCGTG | 0.292
GACCGACA | 0.359
AGGTCCCA | -0.174
CTTCCGTA | 0.262
CGGCATTA | 0.459
CCGTTATA | 0.311
TAATCCGA | 0.346
AGGATTTC | 0.0343
AATTTCCG | 0.437
AGTCCGAG | 0.428
CGGTAATC | 0.327
ATATGGAC | -0.0394
GCATCTTA | -0.0356
GAGGCGGC | 0.0321
CAACCGGA | 0.316
CGAGGCAC | 0.0885
CCGAAACG | 0.377
ACCGTCCG | 0.381

Sequence | PBM E-score
ACCCCCAG | -0.25
ATTCCGAA | 0.375
TATCCTGA | -0.0806
CTTCCCAA | -0.197
AATCCGGG | 0.409
AGTTGCGG | 0.153
TCGTTCAA | -0.246
AAGTCCCT | -0.278
GTGTGTGA | -0.201
CATTGAAA | -0.0176
GCCCTCGC | -0.0401
CCGAAAAA | 0.398
TCCGGAAA | 0.445
CACCGGTA | 0.376
AGTCCGTA | 0.269
GGTCCGTA | 0.329
ATCCGCTA | 0.306
TGCCGACA | 0.223
CTAGCGTC | -0.0893
ACAGTGCT | -0.138
AGTCCTAA | -0.207
CCCCTTAC | -0.132
CCCCGGGA | 0.348
AGGGATTA | -0.136
ACCCAGTA | -0.253

Sequence | PBM E-score
CTATCCGA | 0.113
GTTTCGTA | 0.11
ATGCACAT | -0.225
AATCGCGC | 0.135
AGCCGGAG | 0.404
ATACTCCC | 0.115
GCTCCGTA | 0.297
GTACTGAC | -0.119
AAGCCGAT | 0.399
ATCCCCTG | -0.324
CGATTTAA | 0.0314
CCGGACCC | 0.374
TAAAGCAA | -0.0198
CTATCCGC | 0.257
TGCGGTAA | 0.042
ATACCCGA | 0.398
AGAATTAC | 0.0991
AGGCCGGA | 0.336
ACGTACTG | -0.144
ACTAGACC | 0.0797
TCTCCACA | -0.243
TGAGTTAA | -0.188
AAGCCCGT | 0.232
CGGTAATA | 0.408
ACATTCGC | 0.0143

Sequence | PBM E-score
GTGAGCAC | -0.232
CTGGCGGA | -0.0445
ATTGCCGA | 0.375
CCCCGGGG | 0.388
CTCCCGGA | 0.376
ATCTGCCG | 0.318
ATCACCGA | 0.417
CTACGGAG | 0.32
GAGCGCAA | -0.175
AGGTCCGG | 0.396
CACTCGGG | 0.159
ACCGGCGC | 0.267
TATCCGGA | 0.428
ACCTCGTA | -0.0139
AGCACGAC | -0.133
CGTCCGTA | 0.309
ATTCGCCG | 0.295
CCTAGTTC | -0.00076
ATATCCCG | 0.286
GTGTCCCA | 0.0086
GATTTTGC | -0.0335
CATCGGAC | 0.401
AGTCCGTG | 0.299
CTGGCTTC | -0.194
AATTACCG | 0.374

Sequence | PBM E-score
GGGTAATA | -0.00588
GGGGACCC | -0.043
CGGGCGTA | 0.395
GCGAAAAC | -0.0632
ACTTCCGA | 0.31
CGGACGAG | 0.387
CGCTACGA | 0.111
CATTCAGA | -0.141
AACGGCCT | 0.074
AACGGGGG | 0.158
CAGGACAG | -0.195
CGCGGGAG | 0.0987
AAACCCGG | 0.454
AATCCCGA | 0.409
ACGGGCCC | 0.214
ACCCGGAC | 0.372
CCGTAGCG | 0.27
GGACCGGA | 0.406
CGGACGTA | 0.443
CCACCGGA | 0.432
ATCCTCAC | -0.103
GATATATC | 0.373
TCGGACCA | 0.381
CCCCGATA | 0.44
CAGTCGAA | -0.204

Sequence | PBM E-score
CGTACCTC | -0.0658
TGGATACA | -0.288
ACTTGAGA | -0.185
CAGGACAA | 0.0261
AGAGTTAA | -0.105
ATCTGAGA | -0.25
CGAGATGC | -0.0846
GCTCGATA | 0.0192
CATGGGTC | -0.168
GTGCCGTA | 0.1
ATCACCGC | 0.234
GCTTTTAC | 0.14
ACAGGAGA | -0.131
CCGGGGCA | 0.312
CAGCGCGC | 0.057
CCATCCGG | 0.254
ATTTCCTG | -0.0599
GTATCGAA | -0.152
AACACCGA | 0.446
GAGAGAGA | -0.0161
AGACACGG | 0.0548
ATATCGGA | 0.439
AGTCCTAT | -0.0943
